Results reported in publication PMC5540273 (PLoS ONE, 2017).

Legend:
Details in all cases: concentration: 1 μM, replicates: in singlicate; n = 1
EPHA7 = test system: EPHA7
EPHA8 = test system: EPHA8
EPHB1 = test system: EPHB1
EPHB2 = test system: EPHB2
EPHB3 = test system: EPHB3
EPHB4 = test system: EPHB4
EPHB6 = test system: EPHB6
ERBB2 = test system: ERBB2
ERBB3 = test system: ERBB3
ERBB4 = test system: ERBB4
ERK1 = test system: T1, ERK1
T1 construct: gene MAPK3

ERK2 = test system: T2, ERK2
T2 construct: gene MAPK1

ERK3 = test system: T3, ERK3
T3 construct: gene MAPK6

ERK4 = test system: T4, ERK4
T4 construct: gene MAPK4

ERK5 = test system: T5, ERK5
T5 construct: gene MAPK7

ERK8 = test system: T6, ERK8
T6 construct: gene MAPK15

ERN1 = test system: ERN1
FAK = test system: T7, FAK
T7 construct: gene PTK2

FER = test system: FER
FES = test system: FES
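Further: KINOMEscan kinase panel screen.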

SMILES	%Inh (EPHA7) [%]	%Inh (EPHA8) [%]	%Inh (EPHB1) [%]	%Inh (EPHB2) [%]	%Inh (EPHB3) [%]	%Inh (EPHB4) [%]	%Inh (EPHB6) [%]	%Inh (ERBB2) [%]	%Inh (ERBB3) [%]	%Inh (ERBB4) [%]	%Inh (ERK1) [%]	%Inh (ERK2) [%]	%Inh (ERK3) [%]	%Inh (ERK4) [%]	%Inh (ERK5) [%]	%Inh (ERK8) [%]	%Inh (ERN1) [%]	%Inh (FAK) [%]	%Inh (FER) [%]	%Inh (FES) [%]
COc1cc(Nc2nccc(-c3c(-c4cccc(NC(=O)c5c(F)cccc5F)c4)nn4ccccc34)n2)cc(OC)c1OC [GSK323521]	15	20	14	9	1	8	71	6	0	12	25	36	0	3	0	24	2	0	14	0
Cc1ccc(F)c(C(=O)Nc2cccc(-c3nn4ccccc4c3-c3ccnc(Nc4cccc(F)c4)n3)c2)c1F [GSK361061]	41	53	40	0	9	10	94.3	88	25	96.4	26	0	16	21	0	0	25	0	40	0
CSc1cccc2c(-c3ccncn3)c(-c3ccc(F)cc3)nn12 [GW514786]	9	26	15	0	4	2	20	34	13	0	14	6	0	5	0	0	12	0	17	0
COc1ccc(CNC(=O)NC2CCN(c3ccnc(Nc4ccc(F)cc4)n3)CC2)cc1 [GSK1379788]	0	0	1	0	0	7	38	34	10	25	0	0	0	0	0	0	0	0	17	0
Cl.Cl.NCC(NCc1ccc(-c2ccnc3[nH]ccc23)s1)c1ccccc1 (stereo not shown) [GSK1321565]	0	0	13	0	5	7	27	0	19	11	0	0	2	0	2	18	17	19	46	0
COc1cc(Nc2nccc(N3CCC(NC(=O)Nc4cccc(C(C)=O)c4)C3)n2)cc(OC)c1OC (stereo not shown) [GSK1379753]	11	16	18	0	13	6	88	2	0	19	0	0	9	15	0	0	5	0	22	0
Cc1ccc(S(=O)(=O)Nc2ccc(Nc3nccc(Nc4cccc5[nH]ncc45)n3)cc2)cc1 [GSK581271]	12	30	29	0	3	26	31	14	0	39	0	0	0	5	0	28	0	0	7	0
O=C(Nc1ccccc1F)NC1CCN(c2ccnc(Nc3ccc(F)cc3)n2)CC1 [GSK1379800]	0	0	17	0	11	8	18	33	3	32	3	0	20	0	0	0	0	0	15	0
Cl.c1ccc(-c2ccc3c(Nc4ccc5[nH]ccc5c4)ccnc3c2)nc1 [GW440138]	3	25	11	0	1	5	79	63	50	44	8	0	0	6	0	0	0	0	0	0
Cl.NC(=O)c1cccc(Nc2nccc(Nc3ccc(Oc4c(Cl)cccc4Cl)c(Cl)c3)n2)c1 [GW659009]	0	6	93.5	0	0	0	32	92.5	93.3	93.9	0	0	0	0	0	10	12	0	0	0
C[C@@H]1CC[C@@H](C(=O)Nc2ccccc2)CN1c1cc(-c2ccc3c(N)n[nH]c3c2)nc(N)n1 [GSK2286062]	0	4	5	0	0	10	14	44	0	0	10	0	0	28	0	0	0	0	13	12
COC(=O)Nc1nc2cc(Oc3ccc(NC(=O)Nc4cc(C(F)(F)F)ccc4F)cn3)ccc2[nH]1.Cl.Cl [GW681170]	82	98.2	63	78	12	55	86	22	2	2	8	0	0	1	0	95.3	0	0	23	0
COc1ccc(Nc2nccc(NCCNC(=O)c3cc4ccccc4s3)n2)cc1 [GSK1379896]	0	3	16	0	5	0	0	4	0	0	0	0	0	0	0	0	0	11	12	0
COc1cc(Nc2nccc(N3CCC(NC(=O)c4cc5ccccc5s4)C3)n2)cc(OC)c1OC (stereo not shown) [GSK1379760]	4	17	6	26	5	15	61	6	12	0	12	9	0	0	0	0	6	0	34	0
CN1CCN(Cc2cccc(-c3ccc4c(Nc5ccc(Oc6ccccc6)cc5)ccnc4c3)c2)CC1 [GW578342]	0	0	25	16	7	10	87	62	99.1	55	4	0	0	9	0	0	11	0	4	4
Cn1cc(-c2[nH]c3cc(NC(=O)[C@H](N)C4CCCCC4)cc4c3c2C=NNC4=O)cn1	4	10	15	0	1	0	92.4	64	77	36	33	22	0	6	27	55	21	5	13	0
COc1ccc(-c2coc3ccc(-c4nnc(SCc5ccc(OC)c(C(F)(F)F)c5)o4)cc23)cc1	19	14	26	24	20	0	16	19	28	21	8	24	0	3	2	2	44	10	0	4
Cc1occc1-c1ncc(OC[C@@H](N)Cc2c[nH]c3ccccc23)cc1-c1ccc2[nH]nc(C)c2c1.O=C(O)C(F)(F)F [GSK682037]	6	39	10	0	17	14	0	81	0	47	94.1	82	5	15	0	0	6	40	76	47
O=C(Nc1n[nH]c2nc(-c3ccc(O)cc3)ccc12)C1CC1 [SB-710363]	0	0	0	16	0	0	38	0	94.6	6	0	0	0	0	63	90.2	0	0	0	0
CCCCc1nn2ncccc2c1-c1ccnc(Nc2ccc(N3CCN(C)CC3)cc2)n1 [GW684941]	0	73	65	26	18	62	97.7	69	72	66	0	0	46	0	0	63	0	0	47	14
